Reference: the OligoGym collection

Each sequence was assayed against SURF1 (assay: pooled miR-30 sensor sort-seq; sequence = guide strand). Conditions: shRNA.
With TTTCTTAAACCACAGGTAGGAT the sensor-assay potency score (higher = more potent) was -0.803.
In the case of TTGTGGCAGATGCTTCTGCTGC, the sensor-assay potency score (higher = more potent) is reported as -1.64.
Sequence TACCAGTAGCACATGATCCAGC has a sensor-assay potency score (higher = more potent) of -0.00567.
Sequence TTCAGGATTCACTTTCTTCCTG has a sensor-assay potency score (higher = more potent) of -0.13.
TCTGTCAGCCTCACCATCCCAA gave a sensor-assay potency score (higher = more potent) of -0.843.

The sequences below were run against SYBU in the same assay as above. Conditions: shRNA.
Sequence TCATCGAACAAATCTGTGCTGT has a sensor-assay potency score (higher = more potent) of -0.248.
TTGATTCCTTCTTATATCGAGA was tested, and the sensor-assay potency score (higher = more potent) was -0.708.
Work on TTAAATGGAAACACTAATCTTT yielded a sensor-assay potency score (higher = more potent) of 0.258.
TTTGATTCCTTCTTATATCGAG was tested, and the sensor-assay potency score (higher = more potent) was 0.632.
TAAAATCAGCTTCACTACCTGG was tested, and the sensor-assay potency score (higher = more potent) was -0.495.
In the case of TCACCAACCATTCCAATCGTGC, the sensor-assay potency score (higher = more potent) is reported as -1.21.
TTCACCAACCATTCCAATCGTG gave a sensor-assay potency score (higher = more potent) of 0.00982.
TAACAGTTTAAGAACAAACAAG showed a sensor-assay potency score (higher = more potent) of -1.43.
Sequence TTGTAGGAGCCTGAGTTGCTAC has a sensor-assay potency score (higher = more potent) of -1.24.
In the case of TTCTGCATCCACATTGGCGTAG, the sensor-assay potency score (higher = more potent) is reported as -0.476.
Sequence TTGCATGAACTTCTGCATCCAC has a sensor-assay potency score (higher = more potent) of 0.0297.
In the case of TTCGATGACCTGTTTGAGCTGT, the sensor-assay potency score (higher = more potent) is reported as 0.425.

The sequences below were run against SYCP2L in the same assay as above. Conditions: shRNA.
TTGGTCACCAAGTCTGTTGTTT showed a sensor-assay potency score (higher = more potent) of -0.185.
Sequence TTGATTGTTGTGACTTAGCAAA has a sensor-assay potency score (higher = more potent) of -1.27.
TTCATGACTTCTTTGTAGCTGA showed a sensor-assay potency score (higher = more potent) of 0.227.
For TAGGTTTTTCTTCATCTTCTGA, the sensor-assay potency score (higher = more potent) was -0.679.
Work on AATATCTTTATCTTCTCCGTTT yielded a sensor-assay potency score (higher = more potent) of -0.529.
Sequence TATATAAAAAGTGACACTCTGA has a sensor-assay potency score (higher = more potent) of -0.257.
Sequence TTCATCACCGCTTCCTTCGGAA has a sensor-assay potency score (higher = more potent) of -0.0578.
TTCTTTGTAGCTGATAATCATG was tested, and the sensor-assay potency score (higher = more potent) was -1.28.
With ATCTTCTATAACACAAATCAGC the sensor-assay potency score (higher = more potent) was -1.67.
With TTATTGATCTGTCAAGACGGTA the sensor-assay potency score (higher = more potent) was -0.997.
In the case of TTCTATAACACAAATCAGCGAC, the sensor-assay potency score (higher = more potent) is reported as -0.297.

These sequences were tested against SYN3 in the same assay as above. Conditions: shRNA.
TTTGCTGCTGTGGAGATCCGGA was tested, and the sensor-assay potency score (higher = more potent) was -0.473.
Sequence TTGGCCTCGTCTTCACTTGGGG has a sensor-assay potency score (higher = more potent) of -0.142.
Work on TAGTTGGATCCAATTTTCTGGA yielded a sensor-assay potency score (higher = more potent) of -1.06.
Work on TTTTGGAGACAACAAGGTCGGC yielded a sensor-assay potency score (higher = more potent) of -0.766.
Work on TCGATCACCAACAGGATCCTGG yielded a sensor-assay potency score (higher = more potent) of -0.321.
TTTCTGGATGCGGATGTCGTAC showed a sensor-assay potency score (higher = more potent) of -1.02.
Work on TAATCTCTGCCATCCTTGCTGT yielded a sensor-assay potency score (higher = more potent) of -0.283.
Work on TTGTAGACGGAGTAGAGAGAGT yielded a sensor-assay potency score (higher = more potent) of -1.24.
In the case of TTTGGAGACAACAAGGTCGGCC, the sensor-assay potency score (higher = more potent) is reported as -0.0801.
TTCCACTTTGATCTTTCCCATT showed a sensor-assay potency score (higher = more potent) of -1.45.
TTCCACATGCTCTCCAATCAGC showed a sensor-assay potency score (higher = more potent) of -0.957.
